Screening results deposited in PubChem BioAssay by several laboratories.
The list is not random: actives were taken first. Their share in the collection is about 3%.
A1 inh – inhibitors of the anti-apoptotic protein A1, read as caspase activation. MEF A1-2A-BIM cells, Caspase-Glo 3/7 luminescence, 3 h; percent of clofoctol response, vehicle zero. caspase activation, % (no concentration beside the values). actives 0.066% (n = 330,000). AID 2462;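 active = over half of replicate activation scores above 10%, or exactly half above 10 with the replicate mean above 10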
NALP1 inh – blocks the NALP1 inflammasome reconstituted in yeast; S. cerevisiae NALP1/ASC/caspase-1 growth, X-gal OD620, 72 h; inhibition, % at 10 µM; actives 0.61% (n = 280,000); in the data active = inhibition mostly above about 24%, no sharp cut-off; inactive = mostly below about 32%
NALP3 yeast inh – inhibitors of NALP3 inflammasome in yeast; inhibition, % at 10 µM; Yeast reconstituted NLRP3/ASC/caspase-1, beta-gal luminescence, 24 h; actives 0.39% (n = 330,000); AID 2825;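 active = inhibition of 50% or more; inactive = inhibition below 50%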;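 also: plate controls were induced DMSO wells for no effect and uninduced yeast grown without galactose for full effect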
CHT block – inhibitors of human choline transporter CHT; actives 0.86% (n = 310,000); Q9GZV3; B-score at 10 µM; AID 488975; CHT-expressing cells, membrane potential dye, choline response; active compounds read low;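 active = B-score over 3 SD under the library average, and starting fluorescence ratio not unusually high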;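 also: choline stimulus applied at its EC90 after an EC20 pre-addition; B-score computed on integrated fluorescence ratio after choline addition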
Target sequence (Q9GZV3 whole entry, looked up): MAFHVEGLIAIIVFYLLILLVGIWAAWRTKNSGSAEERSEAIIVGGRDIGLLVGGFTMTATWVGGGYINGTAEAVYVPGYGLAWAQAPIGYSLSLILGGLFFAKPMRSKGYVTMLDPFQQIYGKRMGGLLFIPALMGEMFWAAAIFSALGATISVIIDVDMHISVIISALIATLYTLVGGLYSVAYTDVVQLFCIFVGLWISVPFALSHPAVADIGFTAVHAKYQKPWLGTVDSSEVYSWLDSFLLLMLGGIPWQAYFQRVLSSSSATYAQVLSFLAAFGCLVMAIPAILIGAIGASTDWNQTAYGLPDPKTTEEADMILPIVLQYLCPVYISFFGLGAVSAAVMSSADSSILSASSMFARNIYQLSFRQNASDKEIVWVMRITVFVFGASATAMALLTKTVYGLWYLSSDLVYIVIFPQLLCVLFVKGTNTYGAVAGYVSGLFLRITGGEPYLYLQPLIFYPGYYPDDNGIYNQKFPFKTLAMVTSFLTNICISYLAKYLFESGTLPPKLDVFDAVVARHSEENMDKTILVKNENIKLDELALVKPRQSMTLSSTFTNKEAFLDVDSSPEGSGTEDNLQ
SUMO Mot1 rescue – inhibitors of SUMOylation pathway: yeast Mot1-301 growth rescue | S. cerevisiae Mot1-301 growth rescue, ATP luminescence, 38.5C; percent above DMSO median, 100 means doubled | growth rescue, % at 18.8 µM | actives 1% (n = 320,000);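 active = every valid replicate shows activation above 250% relative to neutral control wells; inactive = the rest, any valid replicate at or below 250%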;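 also: OY570 slx delta 5 strain wells were the positive control but not used for scaling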
CHT allo act – allosteric activators of human choline transporter CHT; Q9GZV3; CHT-expressing cells, membrane potential dye, choline EC20; active compounds read high; LV-AA mutant CHT in HEK293 cells; B-score at 10 µM; actives 0.49% (n = 310,000); AID 488977;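 active = initial fluorescence not abnormally high and integrated response B-score, plate-corrected, over 3 SD above library mean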
CHT inh conf – human CHT inhibition, confirmatory screen. CHT-expressing cells, choline membrane potential dye; LV-to-AA substituted CHT, HEK293 cells. CHT activity remaining % of control (active compounds read low), % at 10 µM. actives 70% (n = 2,400). shares compounds with CHT block;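 active = choline transporter activity left, mean of duplicates at 10 µM, below buffer-only control mean minus 3 SD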;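 also: depolarization triggered by choline at its EC90 following an EC20 pre-addition; 0% = hemicholinium-3 full block and 100% = buffer-only control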
HEK293 CHT ctr – counter-screen for CHT inhibitors: effect in parental HEK293 cells. shares compounds with CHT block. membrane potential dye, choline response; active = decrease or increase beyond buffer ±3SD. membrane potential ratio readout (active if shifted either direction beyond buffer ±3SD; no single direction) at 10 µM. actives 4% (n = 2,400). AID 493222;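 also: parental cells lack the transporter so any hit is non-specific; ratio is peak minus trough fluorescence over baseline after EC90 choline challenge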
Starred values were filed as active, the others as inactive; i = inactive; ? = inconclusive; . = no result given.

SMILES | A1 inh | NALP1 inh | NALP3 yeast inh | CHT block | SUMO Mot1 rescue | CHT allo act | CHT inh conf | HEK293 CHT ctr
CC(=O)Nc1ccc(S(=O)(=O)NCC(=O)OCC(=O)N2CC(C)OC(C)C2)cc1 (configuration not stated) | 0 | . | 6 | . | 1 | . | . | .
Cc1n[nH]c(C)c1S(=O)(=O)N1CCCC(C(=O)N2CCN(c3ccc(Cl)cc3)CC2)C1 (configuration not stated) | 0 | -18 | 14 | -5.2* | 49 | i | i | i
CC(NC(=O)c1ccc(F)cc1)c1ccc2c(c1)CCCC2 (configuration not stated) | ? | 1 | 37 | -6.2* | 11 | i | 41%* | i
Cc1ccc(SCC(=O)OCC(=O)N(C)CC(=O)Nc2ccccc2Cl)cc1 | 0 | . | 18 | i | -4 | i | . | .
COC(=O)c1sc(NC(=S)NNC(=O)c2c(Br)c(C)nn2C)c(C(=O)OC)c1C | 0 | 4 | 15 | -5.6* | -1 | i | i | i
C/C(=N\NC(=O)c1ccc(-c2ccccc2)cc1)C1C(=O)c2ccccc2C1=O | 0 | -7 | 19 | i | 74 | i | . | .
CN(C)CCOC(=O)Cc1ccc(Cl)cc1 | -1 | -2 | -13 | -10* | 0 | i | 63%* | i
O=C(CCC(=O)N1CCN(c2ccccc2F)CC1)N1CCN(c2ccc(F)cc2)CC1 | 0 | 10 | 23 | -5.4* | 4 | i | 69%* | i
C/C(=N\OCC(=O)OCC(=O)NC(=O)c1ccccc1)c1ccc2c(c1)OCO2 | 0 | . | 12 | i | -14 | i | . | .
COc1cc(/C=C2\S/C(=N/S(=O)(=O)c3ccccc3)NC2=O)c([N+](=O)[O-])cc1OC | -1 | 6 | -6 | -8.2* | -10 | i | 53%* | i
CC(C)Cn1c(=O)c(CCC(=O)Nc2ccc(N3CCOCC3)cc2)nc2cc(Cl)ccc21 | 0 | 21 | 20 | i | 11 | i | . | .
COc1ccc(N2CCN(S(=O)(=O)c3cn(C)c(=O)n(C)c3=O)CC2)cc1 | -1 | . | -2 | -5.3* | 2 | i | i | i
Cn1cc(/C=C2\SC(=O)N(c3ccccc3)C2=O)c2ccccc21 | 2 | 19 | 23 | -6.5* | -5 | i | i | i
Cn1ccnc1Sc1ccc(C=O)cc1[N+](=O)[O-] | 0 | 9 | 5 | -6.3* | 175 | i | i | i
COC(=O)c1ccccc1NC(=O)c1cc[n+]([O-])cc1 | 1 | 8 | 6 | i | 12 | i | . | .
Cc1nnc(NC(=O)c2nc(S(=O)(=O)Cc3ccccc3)ncc2Cl)s1 | . | -6 | -5 | -11* | . | i | 28%* | i
CC1CCCC(NC(=O)c2ccc(CNc3c(N4CCCC4)c(=O)c3=O)cc2)C1C (configuration not stated) | 0 | 25 | 13 | -13* | 1 | i | 0.2%* | i
O=C(CSc1nnc(-c2ccccc2O)o1)Oc1ccc(Br)cc1 | -4 | 21 | 15 | i | -22 | i | . | .
CCc1cc(=O)oc2cc(C)cc(OC(C)C(=O)NCCN3CCOCC3)c12 (configuration not stated) | 0 | 19 | 1 | i | -16 | i | . | .
COc1ccc(C(CCN2CCCCC2)c2c(OC)cc(OC)c3c(-c4ccccc4)cc(=O)oc23)cc1 (configuration not stated) | -1 | -6 | 20 | -7.1* | 2 | i | 38%* | i
Cc1cc(NS(=O)(=O)c2ccc(NC(=O)COc3c(C)cc(Br)cc3C)cc2)no1 | 1 | 4 | 8 | -6* | -3 | i | 34%* | i
CC(=O)c1ccc(Nc2nc(NCCO)nc(OC(C(F)(F)F)C(F)(F)F)n2)cc1 | 0 | -1 | 7 | -5.1* | -10 | i | 66%* | i
CNC(=O)c1ccc(S(=O)(=O)c2ccc(Cl)cc2)c(NC(C)=O)c1 | 0 | 15 | 17 | i | 3 | i | . | .
COc1ccc(S(=O)(=O)NCC2CCCO2)cc1NC(=O)c1ccccc1F (configuration not stated) | 1 | 5 | 4 | i | 31 | i | . | .
COc1ccc(C(C(=O)NC2CCCCC2)N(CC2CCCO2)C(=O)C2COc3ccccc3O2)cc1OC (configuration not stated) | -1 | 4 | 1 | -5.9* | 17 | i | i | i
SMILES | A1 inh | NALP1 inh | NALP3 yeast inh | CHT block | SUMO Mot1 rescue | CHT allo act | CHT inh conf | HEK293 CHT ctr
COc1ccc(OCC(=O)Nc2ccc(S(=O)(=O)Nc3cc(C)on3)cc2)cc1 | 0 | . | -4 | i | -6 | i | . | .
COc1cc(C(=O)NCC(c2ccco2)N2CCOCC2)cc(OC)c1OC (configuration not stated) | 0 | . | 17 | i | . | i | . | .
CCC(C)NS(=O)(=O)c1ccc(NC(=O)c2ccc([N+](=O)[O-])cc2Cl)cc1 (configuration not stated) | 1 | 24 | 4 | -8.9* | 14 | i | i | i
Cc1cc(Cl)c(OCCOCCN2CCCC(C)C2)c(Br)c1 (configuration not stated) | 1 | -14 | 25 | i | 38 | i | . | .
COc1ccccc1N(CC(=O)N(C)Cc1ccccc1)S(=O)(=O)c1cccs1 | 0 | . | -3 | . | 53 | . | . | .
C=Cn1cc[n+](CC(=O)c2ccc(Cl)c(Cl)c2)c1 | 0 | -3 | 30 | -7.2* | 16 | i | 48%* | i
Cc1ccc(C)c(S(=O)(=O)N2CCN(C(=O)c3ccc(OCc4c(C)noc4C)cc3)CC2)c1 | -1 | . | 19 | i | -5 | i | . | .
COC(=O)c1ccc(C(=S)NCC2(N(C)C)CCCCC2)cc1 | 0 | -1 | -4 | i | -13 | i | . | .
CC1CCN(CCCOc2ccc(Br)cc2Cl)CC1 | 0 | 24 | 13 | i | 169 | i | . | .
CC(C)C[C@@H](CO)NC(=O)CC[C@H](NC(=O)OC(C)(C)C)C(=O)N(Cc1ccccc1)Cc1ccccc1 | -1 | . | 0 | i | 2 | i | . | .
O=C(/C=C/c1ccc(OC(F)F)cc1)Nc1cccc(S(=O)(=O)N2CCOCC2)c1 | 1 | 13 | 2 | i | 23 | i | . | .
CC1=NN(c2ccccc2)C(=O)/C1=C/c1c(O)n(-c2ccc(F)cc2)[nH]c1=O | -3 | 13 | 14 | -5.9* | -6 | i | 54%* | i
COc1ccc(-n2cccc2/C=C2\C(=N)N3N=C(C(C)C)SC3=NC2=O)cc1 | 1 | -22 | -1 | -6.1* | -15 | i | i | i
CCN(CC)c1ccc(C2C3CCCCC3(O)CCN2CC(=O)N2CCCCC2)cc1 (configuration not stated) | 0 | -28 | -2 | -5.9* | -22 | i | i | i
